Structures are written as SMILES. About 83,000 compounds went through this panel and 20% of them were active in at least one assay; those are over-represented in the sample as a whole.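 Compound tested at a single concentration for 48 hours in 96-well plates; a percent growth value below 10 was scored as active.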 Activity calls are given as the source filed them.

The test has as its system HCT-116 colon. Briefly: NCI-60 one-dose screen, 48 h (100 = growth as untreated, 0 = no growth, -100 = all killed). The settings on record: 10 µM unless noted.
On to `COc1ccc(C2CC(c3cccc(OCCCCOc4cccc(C5=NN(C(C)=O)C(c6ccc(OC)cc6)C5)c4)c3)=NN2C(C)=O)cc1` (stereo not drawn), for which the growth is 47.3% (inactive).

`O=C(CSc1nc2ccccc2c(=O)n1-c1ccccc1)Nc1ccc(S(=O)(=O)Nc2nccs2)cc1`: the growth was 37.7% (inactive).

As for `COC(=O)c1ccc(NC2=C(Cl)C(=O)C(C)=C(C)C2=O)cc1`, the growth is 32.4% (inactive).

Regarding `O=S(=O)(Oc1ccc(-c2cn3ccoc3n2)cc1)c1cccc(C(F)(F)F)c1`, the growth is 102% (inactive).

As to `O=C(Nc1ccc(N2CCOCC2)cc1)Nc1ccc2c(ccn2C(=O)c2cccc(F)c2)c1`, the growth was 24.2% (inactive).

`CCc1cc(OC(=O)N2CCN(CCC(C)(COC(C)(C)C)COC(C)(C)C)CC2)ccc1Nc1cc(-c2ccc(-n3cccn3)cc2)[nH]n1`: the growth was 66.3% (inactive).

On to `COC(=O)CNC(=O)c1cccc(-c2cc(=O)c3c(OC)c(OC)c(OC)cc3o2)c1`, for which the growth was 101% (inactive).

Regarding `Cc1csc(/N=C(N)/N=C(\N)c2cccs2)n1`, the growth was 107% (inactive).

With `C#Cc1nc(C(=O)NCCCCCCC(=O)NO)cs1`, the growth was -18.2% (active).

For the compound `COC(=O)c1ccc(NC2=C(Cl)C(=O)c3nc(C)ccc3C2=O)cc1`, the growth was 43.1% (inactive).

As to `O=C(Nc1ccc(N=Cc2c(O)[nH]c3ccccc23)cc1)Nc1ccc(S(=O)(=O)Nc2ncccn2)cc1`, the growth is 92.7% (inactive).

On to `CSc1ccc(/C(=N/N=C(N)N)c2ccc(Cl)cc2)cc1`, for which the growth was -27.7% (active).

As to `O=c1[nH][nH]c(-c2ccc(F)cc2)c1-c1nc2ccccc2s1`, the growth was 93.2% (inactive).

The record behind these values is PubChem BioAssay (NCI).
